# Compound activity deposited in PubChem by National Center for Advancing Translational Sciences (NCATS).
# VP16 counter: VP16 counterscreen qHTS for inhibitors of ROR gamma transcriptional activity. Drosophila S2 Gal4-VP16 UAS-luciferase, luminescence, 20 h. Potency, µM (highest dose often 53.6 µM), usual class: inhibitors. 310,000 compounds, 3.5% hits. AID 2546, 2010;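 note: Gal4-VP16 expression switched on by copper sulfate through the metallothionein promoter; nearly all actives have a fitted effect of over 50% in size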
# RORg inh: qHTS for inhibitors of ROR gamma transcriptional activity. Potency, µM (series often up to 53.6 µM), hits mostly inhibitors. Drosophila S2 Gal4-RORgamma UAS-luciferase reporter, 20 h. 310,000 compounds, 5.4% hits. AID 2551, 2010; note: nearly all actives have a fitted effect of over 60% in size
# Target sequence (P51450 whole entry, looked up, the tested form may be a part): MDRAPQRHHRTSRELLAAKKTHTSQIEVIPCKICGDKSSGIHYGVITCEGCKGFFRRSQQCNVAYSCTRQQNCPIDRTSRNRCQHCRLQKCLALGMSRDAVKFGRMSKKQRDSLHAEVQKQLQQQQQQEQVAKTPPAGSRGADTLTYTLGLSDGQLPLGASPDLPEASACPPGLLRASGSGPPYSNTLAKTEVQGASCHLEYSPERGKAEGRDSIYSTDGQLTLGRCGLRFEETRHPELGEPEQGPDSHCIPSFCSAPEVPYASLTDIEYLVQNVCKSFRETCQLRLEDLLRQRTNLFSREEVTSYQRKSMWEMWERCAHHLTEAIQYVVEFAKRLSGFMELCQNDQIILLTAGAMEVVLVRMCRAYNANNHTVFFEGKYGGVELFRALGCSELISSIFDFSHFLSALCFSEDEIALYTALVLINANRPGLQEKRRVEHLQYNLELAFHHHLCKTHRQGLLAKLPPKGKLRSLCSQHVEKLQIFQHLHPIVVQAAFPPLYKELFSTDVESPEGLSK
#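 Drosophila S2 cells stably expressing Gal4-DBD/mouse RORγ fusion under metallothionein promoter plus UAS-luciferase; compound 1 h, then 700 uM CuSO4 induction for 20 h at ambient temperature; inhibition read as reduced luminescence.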
# Luc counter: Counterscreen for Luciferase (Kinase-Glo TM) Inhibition | AID 1379, 2008 | Potency, µM (doses to about 38.3 µM), usual class: inhibitors | Kinase-Glo luciferase, ATP luminescence, 8 min | Luciferin 4-monooxygenase (Photuris pensylvanica), Q27757 | 200,000 compounds, 0.28% hits; note: nearly all actives have a fitted effect of over 60% in size
#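 Light output from Kinase-Glo luciferase with luciferin and 10 uM ATP in 50 mM imidazole pH 7.2, KCl, MgCl2, Tween 20, BSA; compound pin-delivered, 8-min ambient incubation, then luminescence read.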
# Hits are given with their value; i = inactive; ? = inconclusive; nt = no result shown; [ ] = dose if it differs, or a comment. A selection: hits, their analogues and other compounds. The true share with any hit is near 6.2%. Calls come from the whole dose curve; as a rule, active = well fitted curve in the direction sought with a large enough effect; inconclusive = small, poorly fitted or top-dose-only effect, or another doubt; inactive = no such curve, though single readings can be large; an effect the other way counts as inactive or inconclusive.
SMILES,VP16 counter,RORg inh,Luc counter
CC(C)Cc1cc(C(=O)N2CCCC(CCC(=O)N(C)CCc3ccccn3)C2)no1 (stereo not given),i,i,i
COc1cccc(C2=NOC(C(=O)Nc3ccccc3SC)C2)c1 (stereo not given),i,i,i
O=c1cc(N=Nc2ccc(Cl)cc2)[nH]c(=O)[nH]1,3.98µM,2.51µM,nt
O=[N+]([O-])c1cccc(C(=Nc2ccccc2)NO)c1,i,i,i
Cc1sc(N/N=C/c2cc([N+](=O)[O-])ccc2O)nc1-c1ccccc1,0.71µM,0.28µM,i
CCCc1c(OCCCOc2ccc(OCC(=O)O)cc2)ccc(C(C)=O)c1O,nt,nt,i
Cc1ccc(NC(=O)c2cnccn2)cc1,i[10 µM],i,i
Cc1cc(NCc2cccnc2)nc(N)n1,i,i,nt
CC1(C)CC(NC(=O)C2CCCCC2)CC(C)(C)N1,i,i,nt
CC(C)=N[C@H](C(=O)O)C(C)(C)S,nt,nt,i[7.66 µM]
Cc1ccc(Nc2ccccc2)cc1,?,i,i
O=C(OCn1ncc(Cl)c(Cl)c1=O)c1ccccc1Cl,12.6µM,i,i
O=c1[nH]c2ccccc2nc1/C=C(\O)c1cccs1,i,i,i
CCOc1ccc(-c2ccc(SC)nn2)cc1,?,?,3.2µM
S=C1NC2(CCCCC2)Nc2ccccc21,?,7.1µM,i
Cc1nc2c(C#N)cnn2c2c1CCN2CC1CCCO1 (stereo not given),i,i,i
Cc1[nH]c2ccccc2c1C(=O)C(=O)N1CCN(c2ccccc2)CC1,i,i,nt
COc1ccc(C(=O)Nc2nccs2)cc1OC,?,i,i
Nc1c(Cl)ncnc1NCCO,i,i,i
Cc1cc(=O)oc2cc(OCC(=O)OCC(=O)NCCc3ccccc3)ccc12,i,i,i
Cc1cccc2nc(CSc3ccccc3C(=O)O)cn12,i,?,nt
C/C(=N/Nc1ncc(Br)cn1)c1ccc([N+](=O)[O-])cc1,i,i[1.91 µM],nt
CC(C)CNC(=S)NC1CC2CCCC(C1)N2Cc1cccs1 (stereo not given),i,11.2µM,i
CNC(=O)C1CC(=O)N(c2ccc(C)cc2)C1 (stereo not given),i,i,i
O=C(NCCc1ccc2c(c1)OCCO2)c1ccccn1,?,i,nt
SMILES,VP16 counter,RORg inh,Luc counter
O=c1cnc2cnc(N3CCNCC3)nc2n1CCc1ccccc1,i,i,i
O=C(Cc1cccs1)NNC(=S)NCc1ccco1,i,14.1µM,i
CCc1ccccc1NC(=S)N(CCN1CCOCC1)Cc1ccccc1F,i,16µM,i
Cc1cccc(-n2nnc(C(=O)Nc3ccc(F)cc3)c2N)c1,i,?,i
COCCCNC(=O)CN(c1cc([N+](=O)[O-])ccc1OC)S(C)(=O)=O,i,i,i
CCN(CC)C(=S)NC(=O)c1ccc(Cl)cc1Cl,1.6µM,0.79µM,i
CCNc1nc(NCC)nc(N/N=C/c2ccc(OC)cc2)n1,i,11µM,nt
Cc1ccc(Nc2cc(C)c(O)c(C)c2)cc1,?,8.91µM,nt
c1ccc(C(c2nnnn2C2CCCC2)N2CCCCCC2)nc1 (stereo not given),i,i,i
O=C(NNC(=S)Nc1cccc(C(F)(F)F)c1)c1cccc(Cl)c1,?,?,i
Brc1ccc(C=Nc2ccc(Nc3ccccc3)cc2)s1,i,?,i
COc1ccc(/C=C2\SC(=O)N(CC(=O)NN3CCN(C)CC3)C2=O)cc1OC,i,i,nt
CSc1nsc(SCC(=O)Nc2ccc(C(C)=O)cc2)n1,i,i,i
O=S(=O)(O)c1cc(O)c2c(N=Nc3ccc(Nc4ccccc4)c4c(S(=O)(=O)O)cccc34)cc(S(=O)(=O)O)cc2c1,i,?,nt
CCC(=O)Nc1ccc(NC(=S)NC(=O)Cc2ccccc2)cc1,i,i,i
CCOC(=O)C1(CCCc2ccccc2)CCN(Cc2nccn2CC)CC1,?,4µM,nt
CCCCC/C=C\C/C=C\C/C=C\C/C=C\CCCCCC(=O)NCC(=O)O,i,i,i
CC1(C)Cc2c(sc3nc(SCC(=O)O)[nH]c(=O)c23)CO1,i,i[10 µM],i
